This note sets out measurements from PubChem BioAssay (EPA / NIEHS).

By AC50 is commonly meant the concentration giving half of the maximal activity seen.

Test [1] can be described thus: Tanguay_ZF_120hpf_PFIN_legacy: (Legacy) Oregon State University Tanguay Lab 120 Hour Post-fertilization zebrafish Assay for Pectoral Fin Malformation (AID 2283648).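 Also: each larva judged yes or no for fin defect by brightfield with dead larvae skipped.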 In outline: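 Tropical 5D wild-type embryos, dechorionated with pronase at 4 hpf, were placed singly in wells at 6 hpf and statically exposed until 120 hpf at 28C, sealed and dark, with 0.64% (vol/vol) final DMSO; pectoral fin malformation scored present/absent.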

A short description of test [2]: Tanguay_ZF_120hpf_CFIN_legacy: (Legacy) Oregon State University Tanguay Lab 120 Hour Post-fertilization zebrafish Assay for Caudal Fin Malformation (AID 2283649). Summed up:
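Binary brightfield scoring of caudal fin defects at 120 hpf after static, light-shielded exposure at 28C from 6 hpf. Tropical 5D embryos, chorion removed with pronase at 4 hpf, final DMSO 0.64%.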

Test [3] in a line: Tanguay_ZF_120hpf_SWIM_legacy: (Legacy) Oregon State University Tanguay Lab 120 Hour Post-fertilization zebrafish Assay for Swim Bladder Malformation (AID 2283654).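 Also: swim bladder malformation in each larva scored yes or no under brightfield.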 Summed up: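 Dechorionated Tropical 5D wild-type embryos, placed singly from 6 hpf, were statically exposed at 28C to 120 hpf with 0.64% DMSO final; swim bladder malformation was scored present/absent by brightfield microscopy, gain of signal relative to DMSO controls.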

A short description of test [4]: Tanguay_ZF_120hpf_TRUN_legacy: (Legacy) Oregon State University Tanguay Lab 120 Hour Post-fertilization zebrafish Assay for Truncated Body (AID 2283655). Summed up: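 Binary presence/absence of truncated body is recorded at 120 hpf by brightfield, with non-mortality endpoints skipped after death. Exposure is static from 6 hpf in sealed dark plates at 28C, using dechorionated wild-type zebrafish, 0.64% DMSO.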

The nature of test [5]: Tanguay_ZF_120hpf_NC_legacy: (Legacy) Oregon State University Tanguay Lab 120 Hour Post-fertilization zebrafish Assay for Notochord and Tail Malformation (AID 2283656). In outline: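 Dechorionated Tropical 5D wild-type zebrafish embryos, one per well from 6 hpf, statically exposed to 120 hpf at 28C in 0.64% DMSO final. Notochord distortion scored present/absent by brightfield; dead embryos excluded.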

Test [6] in a line: Tanguay_ZF_120hpf_TR_legacy: (Legacy) Oregon State University Tanguay Lab 120 Hour Post-fertilization zebrafish Assay for Touch Response (AID 2283667). In outline: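 Tropical 5D wild-type zebrafish embryos were exposed statically in sealed, foil-covered plates at 28C until 120 hpf, with 0.64% (vol/vol) final DMSO. Touch response was scored as present or absent; embryos that died were not scored.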

A short description of test [7]: Tanguay_ZF_120hpf_ActivityScore_legacy: (Legacy) Oregon State University Tanguay Lab 120 Hour Post-fertilization zebrafish Assay Score for Activity (AID 2283742). In outline:
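Tropical 5D wild-type zebrafish embryos, dechorionated with pronase at 4 hpf, were exposed singly from 6 hpf to 120 hpf statically at 28C in 0.64% DMSO. Malformations and mortality were scored as binary by brightfield, with the activity score combining 18 morphology components.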

The test system of test [8] is rat Monoamine Oxidase, MAO-A, Central (MAOAC), gene 29253. Briefly: NVS_ENZ_rMAOAC: NovaScreen (NVS) Enzymatic Assay for rat Monoamine Oxidase, MAO-A, Central (MAOAC) (AID 2283243).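 Also: potency refers to inhibition seen as signal drop below DMSO baseline.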 In outline: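 Rat brain tissue extract used as enzyme source in a cell-free radiometric assay, read by scintillation counting 1.5 hours after dosing. Loss of signal relative to DMSO baseline scored; primary screen at 25 uM in duplicate, actives followed up in concentration series.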

Test [9] deals with D(1A) dopamine receptor (Homo sapiens) (UniProt P21728). Briefly: NVS_GPCR_hDRD1: NovaScreen (NVS) G Protein-Coupled Receptor Assay for human Dopamine Receptor D1 (DRD1) (AID 2283269). In outline: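 Extracted HEK293 DRD1 is incubated 1 h with compound and a tritiated or iodinated radioligand, then filtered and counted. Screening runs 25 uM in duplicate with on-plate positive and negative controls.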
Sequence of D(1A) dopamine receptor (Homo sapiens) (P21728 whole entry, looked up): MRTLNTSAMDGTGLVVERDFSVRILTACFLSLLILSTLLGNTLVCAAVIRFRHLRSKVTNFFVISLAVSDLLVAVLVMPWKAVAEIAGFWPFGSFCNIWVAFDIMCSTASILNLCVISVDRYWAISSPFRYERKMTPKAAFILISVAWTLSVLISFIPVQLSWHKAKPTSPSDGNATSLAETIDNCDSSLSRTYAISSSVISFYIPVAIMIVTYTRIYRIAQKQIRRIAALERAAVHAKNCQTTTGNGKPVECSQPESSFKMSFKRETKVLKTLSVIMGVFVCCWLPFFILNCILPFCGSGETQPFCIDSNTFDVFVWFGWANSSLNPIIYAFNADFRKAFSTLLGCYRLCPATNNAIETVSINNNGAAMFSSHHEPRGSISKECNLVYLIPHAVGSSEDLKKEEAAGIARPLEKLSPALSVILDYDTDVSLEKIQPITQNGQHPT

A short description of test [10]: CEETOX_H295R_ANDR: CeeTox H295R High-throughput Steroidogenesis Assay for Androstenedione (ANDR) (AID 2283436; active = hit-call score of the fitted dose curve at least 0.9, where 1 is the maximum; inactive = score below 0.9). The conditions noted are these: actives raise or lower the signal. Summed up:
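H295R human adrenal cells (passages ≤10) were exposed to test chemicals for 48 h; androstenedione in medium was MTBE-extracted and quantified by HPLC-MS/MS against a 7-point standard curve. Bidirectional fitting used DMSO as baseline.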

A short description of test [11]: CEETOX_H295R_TESTO: CeeTox H295R High-throughput Steroidogenesis Assay for Testosterone (TESTO) (AID 2283457; active = hit-call score of the fitted dose curve at least 0.9, where 1 is the maximum; inactive = score below 0.9;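 as to AC50: cells exposed to chemicals for 48 h before medium collection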). The conditions noted are these: actives raise or lower the signal. In outline:
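Testosterone secreted into the medium over 48 h by H295R cells (maximum passage 10) was quantified by LC-MS/MS after MTBE extraction. Fitted in both directions against DMSO, with concentrations diluted until MTT viability was ≥70%.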

Test [12] relates to DIO1 (gene 1733). Briefly: CCTE_GLTED_hDIO1: CCTE's human Deiodinase 1 (DIO1) Inhibition Assay, Great Lakes Toxicology and Ecology Division (GLTED) Lab (AID 2283987).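 Also: isolated human DIO1 enzyme in a cell-free setup rather than cells; enzyme activity read as free iodide liberated from substrate via Sandell-Kolthoff colorimetry.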 In outline: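 Inhibition read as reduced iodide release: after 3 h of human DIO1 with chemical, free iodide is quantified colorimetrically (Sandell-Kolthoff cerium/arsenic reaction). Triplicate plates, DMSO baseline.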

The test system of test [13] is DIO2 (gene 1734). Briefly: CCTE_GLTED_hDIO2: CCTE's human Deiodinase 2 (DIO2) Inhibition Assay, Great Lakes Toxicology and Ecology Division (GLTED) Lab (AID 2284050). Summed up:
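Cell-free human DIO2 incubated 3 h with chemical; liberated iodide quantified by Sandell-Kolthoff absorbance. Triplicate plates; loss of signal fitted vs DMSO.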

Test [14] has as its system DIO3 (gene 1735). Briefly: CCTE_GLTED_hDIO3: CCTE's human Deiodinase 3 (DIO3) Inhibition Assay, Great Lakes Toxicology and Ecology Division (GLTED) Lab (AID 2284055).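 Also: potency is for inhibition seen as loss of released iodide signal.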 In outline: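 Human DIO3 from an adenovirus expression system is incubated 3 h with test chemical. Released iodide is quantified by Sandell-Kolthoff absorbance, in triplicate plates. Loss of signal is fitted relative to DMSO.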

Test [15] in a line: TAMU_PeakParms_SingleDonor1434_QT: Texas A&M University (TAMU) 1.5-hr Human Induced Pluripotent Stem Cell (iPSC)-derived Cardiomyocytes Calcium (Ca+2) Flux Assay for Cardiotoxicity: QT (decay-rise ratio) (AID 2284235). Summed up:
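iPSC-derived cardiomyocytes (single donor 1434) dosed at 0.2, 1, 10, 100 uM final in 0.5% DMSO, 90 min at 37C. Ca2+ flux fluorescence decay/rise ratio; EC05 (5% increase versus DMSO) as POD, excluding beat-arrest and severe-notch data.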

Test [16] has as its system zebrafish Androgen Receptor (AR), gene 100005148. Briefly: ATG_zfAR_XSP1: Attagene TRANS-FACTORIAL Multi-Species (XSP1) HepG2 Assay for zebrafish Androgen Receptor (AR) (AID 2283771). In outline: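 HepG2 cells were transiently transfected with a zebrafish AR-GAL4 reporter system and partially stimulated with 3 nM 6-alpha-fluorotestosterone. Reporter mRNA was measured after 24 h dosing by RT-PCR with capillary electrophoresis, and gain-of-signal was fitted relative to DMSO.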

Test [17] has as its target chicken Estrogen Receptor (ESR1), ESR1 (gene 396099) (UniProt P06212). The test can be described thus: ATG_chERa_XSP1: Attagene TRANS-FACTORIAL Multi-Species (XSP1) HepG2 Assay for chicken Estrogen Receptor (ESR1) (AID 2283779). Summed up: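 HepG2 cells transiently transfected with multiplexed GAL4-UAS reporter units expressing chimeric NR-Gal4 proteins; 3 nM 6-alpha-fluorotestosterone present. Reporter mRNA measured 24 h after dosing by RT-PCR, FAM labelling, HpaI digest and capillary electrophoresis; gain of signal versus DMSO.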

The subject of test [18] is turtle Estrogen Receptor (ESR1), gene 101933533. Briefly: ATG_trERa_XSP1: Attagene TRANS-FACTORIAL Multi-Species (XSP1) HepG2 Assay for turtle Estrogen Receptor (ESR1) (AID 2283781). Summed up:
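HepG2 cells transiently transfected with GAL4-UAS reporter units and chimeric NR-Gal4 constructs, dosed for 24 h with 3 nM 6-alpha-fluorotestosterone present. Reporter mRNA was quantified by RT-PCR, fluorescent labelling and capillary electrophoresis, with gain of signal fitted relative to DMSO.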

Test [19] has as its target Nuclear receptor subfamily 1 group I member 2 (Mus musculus) (UniProt O54915). Briefly: ATG_mPXR_XSP1: Attagene TRANS-FACTORIAL Multi-Species (XSP1) HepG2 Assay for mouse Pregnane X Receptor (PXR) (AID 2283803). In outline: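 Transiently transfected HepG2 cells expressing a receptor-Gal4 chimera drive a GAL4-UAS reporter; 3 nM 6-alpha-fluorotestosterone included. Reporter mRNA read 24 h post-dose by RT-PCR and capillary electrophoresis; gain of signal relative to DMSO.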

Test [20] addresses zebrafish Thyroid Hormone Receptor alpha (TRa), thraa (gene 30670) (UniProt Q98867). Briefly: ATG_zfTRa_XSP1: Attagene TRANS-FACTORIAL Multi-Species (XSP1) HepG2 Assay for zebrafish Thyroid Hormone Receptor alpha (TRa) (AID 2283807). In outline:
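HepG2 cells transiently transfected with GAL4-UAS reporter units including a zebrafish TRa–Gal4 chimera, dosed 24 h with 3 nM 6-alpha-fluorotestosterone present. Reporter mRNA quantified by RT-PCR and capillary electrophoresis; gain versus DMSO.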

Inconclusive results are not listed. Active and inactive are the calls of the source. The calls were made as follows, unless noted: active = hit-call score of the fitted dose curve at least 0.9, where 1 is the maximum; inconclusive = response in the unintended direction; inactive = score below 0.9.

Sequence of Nuclear receptor subfamily 1 group I member 2 (Mus musculus) (O54915 whole entry, looked up, the tested form may be a part): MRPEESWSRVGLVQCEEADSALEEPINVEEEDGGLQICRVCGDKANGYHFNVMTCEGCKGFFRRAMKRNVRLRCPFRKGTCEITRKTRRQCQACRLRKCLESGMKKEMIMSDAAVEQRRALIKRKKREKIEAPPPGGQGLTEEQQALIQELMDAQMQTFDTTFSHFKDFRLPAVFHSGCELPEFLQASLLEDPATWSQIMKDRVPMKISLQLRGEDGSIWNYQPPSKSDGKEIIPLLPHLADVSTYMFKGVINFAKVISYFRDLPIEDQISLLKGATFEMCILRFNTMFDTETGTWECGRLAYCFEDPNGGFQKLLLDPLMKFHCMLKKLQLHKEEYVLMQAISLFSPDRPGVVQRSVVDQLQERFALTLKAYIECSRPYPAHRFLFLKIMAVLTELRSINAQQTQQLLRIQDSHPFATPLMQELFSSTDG
Sequence of zebrafish Thyroid Hormone Receptor alpha (TRa), thraa (gene 30670) (Q98867 whole entry, looked up, the tested form may be a part): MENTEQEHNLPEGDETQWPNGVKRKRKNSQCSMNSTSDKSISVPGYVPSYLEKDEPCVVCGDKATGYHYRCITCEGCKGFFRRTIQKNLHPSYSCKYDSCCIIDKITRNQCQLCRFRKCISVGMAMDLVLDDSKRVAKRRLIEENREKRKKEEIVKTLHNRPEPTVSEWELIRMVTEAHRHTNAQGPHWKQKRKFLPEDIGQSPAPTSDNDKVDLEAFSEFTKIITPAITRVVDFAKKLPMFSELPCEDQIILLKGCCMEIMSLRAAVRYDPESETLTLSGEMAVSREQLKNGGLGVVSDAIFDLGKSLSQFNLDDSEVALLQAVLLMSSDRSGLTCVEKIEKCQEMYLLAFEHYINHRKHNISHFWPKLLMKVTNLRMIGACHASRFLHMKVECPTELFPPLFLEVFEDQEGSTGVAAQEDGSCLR
Sequence of chicken Estrogen Receptor (ESR1), ESR1 (gene 396099) (P06212 whole entry, looked up, the tested form may be a part): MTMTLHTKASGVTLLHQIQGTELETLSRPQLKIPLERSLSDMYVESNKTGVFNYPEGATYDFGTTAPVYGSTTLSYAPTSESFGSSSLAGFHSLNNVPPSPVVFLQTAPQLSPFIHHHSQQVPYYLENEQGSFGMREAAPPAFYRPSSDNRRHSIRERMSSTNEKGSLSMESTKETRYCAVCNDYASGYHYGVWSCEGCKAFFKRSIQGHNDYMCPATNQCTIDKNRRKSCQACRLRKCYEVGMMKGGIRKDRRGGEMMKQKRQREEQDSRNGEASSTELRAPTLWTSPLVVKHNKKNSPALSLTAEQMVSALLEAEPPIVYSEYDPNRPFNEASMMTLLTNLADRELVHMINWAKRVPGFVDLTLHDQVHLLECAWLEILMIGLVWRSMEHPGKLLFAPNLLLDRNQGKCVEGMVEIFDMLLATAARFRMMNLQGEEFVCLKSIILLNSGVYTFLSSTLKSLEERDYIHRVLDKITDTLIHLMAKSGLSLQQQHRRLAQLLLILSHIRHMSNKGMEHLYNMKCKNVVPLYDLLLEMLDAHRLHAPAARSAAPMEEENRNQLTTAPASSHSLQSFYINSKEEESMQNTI

For the compound `O=C(CCl)c1ccccc1`, the compound was called inactive in [1], in test [2], in test [3], in [4], in [5] and in test [6]. Also, the AC50 in [7] was 1.45 µM (active).

As to `CNC(=O)Oc1cc(C)c(SC)c(C)c1`, the AC50 in [8] was 14 µM (active); in [10] it was 37.7 µM (active); in test [11], 36 µM (active). The call in [9] was inactive.

For the compound `C=CC(=O)OCC(CC)CCCC` (stereo not given), the AC50 in test [12] is 19.4 µM (active); in [13], 23.8 µM (active); in test [14] it was 47 µM (active).

Regarding `CC(C)CCCCCCCOP(=O)(Oc1ccccc1)Oc1ccccc1`, the outcome in [15] was inactive.

In the case of `CC(C)CCCCCCCOC(=O)c1ccccc1C(=O)OCCCCCCCC(C)C`, the call in [16], in test [17], in [18] and in test [20] was inactive. Further, in test [19], the AC50 was 0.611 µM (active).

In the case of `O=C1C=CC(=O)C=C1`, the AC50 in [9] is 12.8 µM (active).

Turning to `O=[N+]([O-])c1ccc(Cl)cc1`, the compound was called inactive in test [1], in test [2], in [3], in test [4], in test [5] and in test [6]. Besides, in [7], the compound was called inactive.

Take `O=CNC(N1CCN(C(NC=O)C(Cl)(Cl)Cl)CC1)C(Cl)(Cl)Cl` (stereo not given): the AC50 in [10] is 50 µM (active). Besides, in test [11], the outcome was inactive.

For the compound `CCCCCCCCCCCCCCCC[N+](C)(C)C`, the values for the half-maximal activity concentration (AC50) in [12], in [13] and in test [14] were 13.5 µM (active), 19.8 µM (active) and 1.56 µM (active), respectively.

Regarding `Cc1ccc(OP(=O)(Oc2ccc(C)cc2)Oc2ccc(C)cc2)cc1` (tested in a mixture with another compound), the result in test [15] was inactive.

Turning to `Nc1ccc(-c2ccc(N)c(N)c2)cc1N`, the AC50 in [8] was 14.1 µM (active).

Turning to `CC(=O)c1cc2c(cc1C)C(C)(C)C(C)CC2(C)C` (stereo not given), the AC50 in test [16] is 64.4 µM (active); in test [17] it was 59.7 µM (active); in test [19], 1 µM (active); in test [20], 145 µM (active). In test [18], the call was inactive.
